# The campaign covered roughly 31,000 sequences. About 1,400 (4.5%) were called active.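 How the source made its calls: active means median seed-adjusted z-score above 1 or below -1; inactive means the rest.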 The sample as a whole holds a higher share of actives than the screen did.
# Test: Novel Modifiers of Survival Motor Neuron (SMN) Protein: Gene Identification via Genome-wide siRNA Screen
# Details: HEK293T SMN2-luciferase reporter, siRNA knockdown, 72 h; actives lie on both sides
# Text: Spinal muscular atrophy (SMA) is the most common neuromuscular autosomal recessive disorder and one of the leading genetic causes of infant death. SMA results from mutations inducing loss of function or deletion in the survival of motor neuron-1 gene (SMN1), leading to deficiency of the survival motor neuron (SMN) protein. Although a second nearly identical gene, SMN2, is retained in humans, its expression primarily produces an aberrantly spliced isoform that is largely unstable and quickly degraded. We performed a genome-wide RNAi screen using a cell-based reporter assay to identify genes and pathways that modulate SMN protein stability. The screen identified over 200 genes that led to the greatest increase or decrease in luciferase expression.
# Using HEK293T cells stably expressing a luciferase reporter that combines the promoter and splicing based cassettes in tandem with the major portion of the native SMN2 cDNA with luciferase, we performed a genome-wide RNAi screen to identify modulators of SMN protein levels. Luciferase is expressed when full-length SMN protein is generated with luminescence signal proportional to SMN protein levels. Our luciferase-based reporter assay was used to screen Ambion Silencer Select Human Druggable Genome siRNA library (10418 genes, 3 unique siRNAs per gene) using lipid-based reverse transfection.
# Briefly, 1 pmol of each siRNA was spotted to a well of a 384-well plate (Corning, Corning, NY) and 20 microL of serum-free DMEM containing […] of Lipofectamine RNAiMax (Life Technologies, Carlsbad, CA) was then added to each well. Transfected cells were maintained at 37 degrees C in 5% CO2 for 72 hours, 20 microL of ONE-Glo Reagent (Promega) was added to wells for luciferase quantification. Raw luminescence reads were normalized to Ambion(R) Silencer(R) Negative Control #2 siRNA, then log10 transformed. A robust statistical measure of median absolute deviation (MAD) to standardize siRNA activities from each screen. Common Seed Analysis was used to help prioritize clean hits as opposed to those appearing to arise from seed based off-target effects. Candidate modulators were defined as the genes having a MAD score greater than 1.0 or less than -1.0.
row,Sequence,median seed-adjusted z-score
1,GAAUCUCACAAUUAUGUAUTT against NCK2,-0.397 (inactive)
2,GCUGAAUAUCUACACGGAATT against SLCO4A1,-0.0802 (inactive)
3,CCUUACGAAUCAUAAGAUATT against ZNF708,0.0562 (inactive)
4,GCAUCAACAAUAUCCGGGATT against FARSA,-0.158 (inactive)
5,GGCUGACCUGUACCACUUUTT against SH3BP1,-0.225 (inactive)
6,CGACAGAGGCAGACACAGATT against BATF,-0.0501 (inactive)
7,GCAAGUACCUGUAAUUGAATT against KLF3,0.628 (inactive)
8,GAAAAACGAUGUAAGCAAUTT against ADH1A,0.624 (inactive)
9,GGUCAUAGCCUACUGUCUATT against SLC32A1,-0.251 (inactive)
10,CGAAGUUCAUAGACGAGAUTT against PPP1R2,0.208 (inactive)
11,CAAUAGUCCUGAGACCGAATT against MYST3,-0.49 (inactive)
12,AGAUCAUUGCUUUCAGUGATT against PRDX1,0.288 (inactive)
13,GGUUAUCCUUUGCCCAGCATT against ACTL7A,1.1 (active)
14,GCAACGAUCACCUAAAUUATT against NOP2,1.15 (active)
15,GGUCAUUGUGAAAAGUAGATT against GCLM,0.0509 (inactive)
16,AGGCCUUGGUGGAACAUGUTT against PSAP,0.107 (inactive)
17,GGAAAUUAGAUACCGAGGATT against SLC25A30,0 (inactive)
18,GGACUUUGACAAGAACAGUTT against CYP1A2,0 (inactive)
19,GCAGUUCCAUGGUACACCATT against ASAH1,0.421 (inactive)
20,CCCUCCUCGUGGAACCAUATT against NEURL2,1.39 (active)
21,GGAGUGCAAAAGGAACGAATT against APIP,-0.0945 (inactive)
22,GAGAAAUCGUGCUCAGUUATT against CNOT8,0.375 (inactive)

row,Sequence,median seed-adjusted z-score
1,CGUCAUGAGCCUCUACGAATT against PTPN5,0.22 (inactive)
2,GGACCGUCUACUCAUCCAATT against IL8RB,-0.387 (inactive)
3,GUAUAUAAACAGACAAUGATT against DNAJC8,-1.62 (active)
4,CAACCUAUCAUAUCUGUUUTT against SLC22A16,0.0878 (inactive)
5,GAACUGCACGUGUACAACATT against HCFC1,1.47 (active)
6,UUCUCUCCCUAAUAAAAAUTT against AVPR2,-0.262 (inactive)
7,CAGGCUCACUCGCAAAGAATT against USP31,-0.755 (inactive)
8,CUCUUUAGCCGCUUCAUUATT against FMNL1,-0.3 (inactive)
9,GAGAGAAUCAUUACGAAAATT against MTMR2,0.495 (inactive)
10,CUGCGGACCCAAUACAUGATT against ARID3A,-1.11 (active)
11,GGAAAGUUCUUUAGACUUATT against ZNF529,-0.243 (inactive)
12,GCAGGGCAGUAAUCCUCAUTT against DLX6,0.0275 (inactive)
13,CAAGUACCCUGAUAGAGUUTT against ABHD4,-0.054 (inactive)
14,GUGUAUUACCUGAGAAUCATT against CYP24A1,0.136 (inactive)
15,GUCCCGAUCUGUGCUCUGATT against DUSP2,0.576 (inactive)
16,CAUGUCACCUGCAAAAUUATT against THEM2,0.449 (inactive)
17,GAGAUAGACUUGCUGAGCATT against TRIP6,1.03 (active)
18,GGGACGAUAUUUUAUGCAUTT against AHRR,-0.636 (inactive)
19,UGUUCAGCAUAGUUGUUUUTT against SLC12A9,-0.0853 (inactive)
20,CAGAGAACCUUCAAGUUAATT against ZNF239,-0.191 (inactive)
21,GCAGUGUAUAGAACGAGAATT against RNGTT,-1.55 (active)
22,GAUUCACAUCGUCAAGAAATT against ZNF317,0.087 (inactive)

row,Sequence,median seed-adjusted z-score
1,CCUUCAAGGUCAACGUGUATT against KCNH3,-0.509 (inactive)
2,AGAUCAAGGUGUACGAGAUTT against KIF26A,-0.428 (inactive)
3,GAUUAAUCCUUCAAUGAUUTT against TAF9B,-0.0247 (inactive)
4,CACCGUGUUUGACAACUAUTT against RAC2,-0.596 (inactive)
5,CGCUCAUGGACUUCGCCUATT against ZBTB7A,-0.344 (inactive)
6,GGAACGUGGUACUUAGUUATT against HMGCS1,0.0596 (inactive)
7,CAACAGCAAUUACACCGAUTT against TMPRSS13,0.0584 (inactive)
8,GGACACCACAGUACCUAAATT against IL22RA1,-1.14 (active)
9,GAGGCAGUCUUAGAGGAAATT against SPATA21,-1.03 (active)
10,GGAGGGUUUUCACGAUGAATT against AP2B1,-0.214 (inactive)
11,GACCUGGGCAGAUUCCAAATT against MMP9,-1.15 (active)
12,GGAUACCCAAUGCAAAUUATT against MMP16,0.144 (inactive)
13,GCAGGAUGAUCUCAAGUAUTT against MOBKL2B,-0.613 (inactive)
14,GGGUGAAUGCUAUUGAGUUTT against MKRN1,-0.496 (inactive)
15,GAGACCUAACUGUACGUGATT against TSG101,1.48 (active)
16,CCAAUGCUGUGACUUUCGATT against KIFC3,0.54 (inactive)
17,GAAUAUGCAUUGCUAACCATT against SV2C,0.183 (inactive)
18,AGAUGUUCUUAAGACCAAATT against PACSIN2,0.73 (inactive)
19,CGGUCACAAUUUGCGCUGATT against ST8SIA3,-0.848 (inactive)
20,GGGAUUAUCUUGCUUCCAATT against LPCAT2,0 (inactive)
21,GAACUUUCCUGUUACCUUUTT against CD81,0 (inactive)
22,GCAAGACAAGUGAAGUCAATT against CNBP,-1.14 (active)

row,Sequence,median seed-adjusted z-score
1,UGAGUUCUUUAGGACCGAATT against MFAP3L,1.03 (active)
2,GCACGUACUUGAUUCAGCATT against ZNF34,0.0391 (inactive)
3,GUCUCGAUGGAGCAAAGUATT against TCERG1,0.415 (inactive)
4,CCCAGACAAAUUACCUAUATT against CAD,2.37 (active)
5,AGAAUUCUUCGAUCACAAATT against KCNMB3,0.513 (inactive)
6,CGAAGAAUCUUCCGAAGAATT against EIF2AK1,-0.546 (inactive)
7,GAGCUGGGAUGAUAAAGAUTT against AGPAT2,0.38 (inactive)
8,CAGAUGACUUCAGAACCAATT against KRT33B,0.04 (inactive)
9,GGGCCUACUUUACAUCACATT against TXNDC14,-2.39 (active)
10,GGAUCUGCUUUCGAACCUATT against MBOAT1,-1.22 (active)
11,CCAGCCGUGUUGUAGCUAATT against S100B,0.862 (inactive)
12,GAUCAAACCUUGUAUCUCUTT against ARG2,-0.796 (inactive)
13,UGACUGCGGAUAUAACUGATT against LMAN2,-0.0921 (inactive)
14,GACUAAUGGAUGAAGCUAATT against PBK,-0.311 (inactive)
15,CCAAGAACCCGGAGAAGUATT against EXOC7,-0.231 (inactive)
16,AGUUAGAGGUAGCAUUAUATT against FZD5,-0.129 (inactive)
17,GCAGAUCUCGCUACAGGGATT against SFRS2B,-0.272 (inactive)
18,GCAUCACGCUCUCGAAGCATT against PTBP1,0.578 (inactive)
19,GAAACGUGGUGAGACCUCATT against PRKX,0.0341 (inactive)
20,CAGCGUAUUUGAGAAUUUATT against ATRX,-0.158 (inactive)
21,GGGCAGAUGACACCUUUGATT against TCEB2,1.28 (active)
22,GCCCAUUACUUUACCACUUTT against METTL4,0.244 (inactive)

row,Sequence,median seed-adjusted z-score
1,CAUCAUUUCAGACAAGUUUTT against DDO,-0.202 (inactive)
2,GGACUGUCAAUCUUAGAUATT against GRK4,-0.267 (inactive)
3,UCCACUGCCCAAUAAAUAUTT against PYDC1,-1.44 (active)
4,GGAUCGAACCCAUGGAUCATT against ROCK2,-0.149 (inactive)
5,CCAAUGAUGUAUGAUCUAATT against UBE3A,0.0949 (inactive)
6,GUACCUAAGUUGGAGCUGATT against TRPT1,-0.671 (inactive)
7,GCAAGUGUUUUGAUCAAAATT against ZNF662,0.352 (inactive)
8,CACCAUUGCAAACCAAAUATT against KCNQ5,0.0191 (inactive)
9,CCUUUACAAAUAACGGAUATT against NHLRC2,0.548 (inactive)
10,CGCUUCAAGAGGUUCGGAATT against MLPH,-1.2 (active)
11,CGAAUGCUGAGGCUACAAATT against SLC9A5,-0.545 (inactive)
12,CAUCACCUAUUGGAUCCAATT against MMP9,-1.15 (active)
13,CGUCAGAUCUGAACAAGAATT against CHST4,0.349 (inactive)
14,CAGACAUGAAGUAUAAGAATT against TCEA2,0.552 (inactive)
15,CUCCUUCCCGGAUGAUUUATT against KLF17,-0.131 (inactive)
16,GGAAUGUCACGGCUAAUCATT against PITPNM3,-0.0378 (inactive)
17,GUUGAGGUCUGGUAACAGATT against TMED1,0 (inactive)
18,CGGAGUUUGUUGAUAUCGATT against LGI2,0 (inactive)
19,GACUACGACUGGUUCUUCATT against CSGLCA-T,0.146 (inactive)
20,CCAUUCUUCUAGCAACUGATT against DDX47,-0.398 (inactive)

# Source: PubChem BioAssay AID1347426 (Functional Genomics Laboratory (NCATS/FGL), 2020)
